According to PubChem BioAssay (NCI):
This is part of a sample that, as a whole, favours compounds with a hit. Of some 79,000 tested, about 15% had one in any assay. Active and inactive are the calls of the source. No stated cut-off is given here; in the data, active means growth inhibition above about 70%; inactive means the rest.

What was measured:
[1] = NCI Yeast Anticancer Drug Screen. Data for the rad50 strain (AID 155);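 further: 0% = growth of vehicle-only cultures of the same strain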; conditions: S. cerevisiae rad50 strain growth inhibition, active compounds read high
Method in brief: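 Growth of the mutant yeast was measured after compound exposure and referenced to vehicle-treated cultures.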

[2] = NCI Yeast Anticancer Drug Screen. Data for the mec2-1 strain (AID 157); conditions: S. cerevisiae mec2-1 strain, active compounds read high
Method in brief: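 Test agents were screened against the mec2-1 yeast strain, with defined DNA repair or cell cycle alteration. Growth was scored as inhibition against vehicle-only controls.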

[3] = NCI Yeast Anticancer Drug Screen. Data for the sgs1 mgt1 strain (AID 161);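 further: 0% = growth of cultures given vehicle only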; conditions: S. cerevisiae sgs1 mgt1 strain, active compounds read high
Method in brief: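 Mutant yeast exposed to compound; growth scored against vehicle-only wells.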

[4] = NCI Yeast Anticancer Drug Screen. Data for the cln2 rad14 strain (AID 165);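 further: 0% = growth equal to vehicle treated cultures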; conditions: S. cerevisiae cln2 rad14 strain, active compounds read high
Method in brief: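 Growth of compound-exposed yeast (cln2 rad14 genotype) measured and expressed as inhibition relative to vehicle.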

[5] = NCI Yeast Anticancer Drug Screen. Data for the bub3 strain (AID 167); conditions: S. cerevisiae bub3 mutant strain, active compounds read high
Method in brief: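 Whole-cell yeast assay. The mutant strain was incubated with compounds, and growth inhibition was determined by comparison with vehicle-treated cells.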

[6] = NCI Yeast Anticancer Drug Screen. Data for the mlh1 rad18 strain (AID 175); conditions: S. cerevisiae mlh1 rad18 strain growth inhibition, active compounds read high
Method in brief: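 In this whole-cell yeast screen, a strain with altered DNA damage repair is challenged with compound, and its growth is measured against matched vehicle-treated controls.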

[7] = at 5.0 µM (retest, dose inferred, filed as 0.5)
[8] = at 50.0 µM (retest, dose inferred, filed as 5.0)

Measured: growth inhibition

Cc1c(NC(=O)CCl)c(=O)oc2c(C)c3occc(=O)c3cc12
inactive: [1]; [7] 59% | [2]; [7] 16% | [3]; [7] 7% | [4]; [7] 10% | [4]; at 50.0 µM 29.3% | [5]; [7] 10% | [6]; [7] 13%
active: [1]; [8] 97% | [1]; at 50.0 µM 96.8% | [2]; [8] 93% | [2]; at 50.0 µM 83.8% | [3]; [8] 89% | [3]; at 50.0 µM 90.8% | [4]; [8] 85% | [5]; [8] 91% | [5]; at 50.0 µM 79.2% | [6]; [8] 94% | [6]; at 50.0 µM 92%

Cc1cc(NC(=S)SCc2ccc3c(c2)OCO3)ccc1Br
inactive: [1]; [7] 38% | [2]; [7] 28% | [3]; [7] 54% | [4]; [7] 40% | [5]; [7] 49% | [6]; [7] 34%
active: [1]; [8] 98% | [1]; at 50.0 µM 89.7% | [2]; [8] 98% | [2]; at 50.0 µM 91.6% | [3]; [8] 98% | [3]; at 50.0 µM 91.2% | [4]; [8] 99% | [4]; at 50.0 µM 87.2% | [5]; [8] 98% | [5]; at 50.0 µM 91.2% | [6]; [8] 98% | [6]; at 50.0 µM 89.7%

CS(=O)(=O)OCCN(CCOS(C)(=O)=O)c1ccc(C=Nc2cc(Br)c(O)c(Br)c2)c(Cl)c1
inactive: [1]; [7] 3% | [1]; at 50.0 µM 67.7% | [2]; [7] 29% | [2]; [8] 39% | [2]; at 50.0 µM 36.8% | [3]; [7] 3% | [4]; [7] 5% | [4]; [8] 45% | [4]; at 50.0 µM 10.2% | [5]; [7] -3% | [5]; at 50.0 µM 40.3% | [6]; [7] 8%
active: [1]; [8] 70% | [3]; [8] 80% | [3]; at 50.0 µM 82.5% | [5]; [8] 96% | [6]; [8] 91% | [6]; at 50.0 µM 85.8%

CC(C)(C)C(NO)C(O)N1CCCCC1 (configuration not stated)
inactive: [1]; [7] -155% | [1]; [8] -141% | [1]; at 50.0 µM 20.2% | [2]; [7] -53% | [2]; [8] -52% | [2]; at 50.0 µM 6.25% | [3]; [7] -59% | [3]; [8] -63% | [3]; at 50.0 µM 17.1% | [4]; [7] -63% | [4]; [8] -57% | [4]; at 50.0 µM 50% | [5]; [7] -69% | [5]; [8] -73% | [5]; at 50.0 µM -4% | [6]; [7] -118% | [6]; [8] -105% | [6]; at 50.0 µM 12.4%

CCOC(=O)c1cccc(C)c1C(=O)c1ccc(C)cc1C
active: [2]; [8] 79% | [2]; at 50.0 µM 79.3% | [5]; at 50.0 µM 82.8%
inactive: [1]; [7] 3% | [1]; [8] 66% | [1]; at 50.0 µM 38.9% | [2]; [7] 4% | [3]; [7] 0% | [3]; [8] -36% | [3]; at 50.0 µM 47.3% | [4]; [7] 6% | [4]; [8] -1% | [4]; at 50.0 µM -9.5% | [5]; [7] -4% | [5]; [8] 24% | [6]; [7] -2% | [6]; [8] 41% | [6]; at 50.0 µM 59.6%

CCOC(=O)/C(C#N)=C/c1coc2cc(C)cc(C)c2c1=O
active: [1]; [8] 100% | [1]; at 50.0 µM 70.4% | [2]; [8] 97% | [2]; at 50.0 µM 90.4% | [3]; [8] 98% | [3]; at 50.0 µM 79.9% | [4]; [8] 89% | [4]; at 50.0 µM 89.3% | [5]; [8] 93% | [5]; at 50.0 µM 83% | [6]; [8] 98%
inactive: [1]; [7] 6% | [2]; [7] 2% | [3]; [7] -3% | [4]; [7] -2% | [5]; [7] -20% | [6]; [7] 15% | [6]; at 50.0 µM 65.8%

NC(=O)SCC(=O)Nc1ccccc1
active: [1]; [8] 82% | [1]; at 50.0 µM 86.5% | [2]; [8] 83% | [3]; [8] 82% | [3]; at 50.0 µM 87.8% | [4]; [8] 81% | [4]; at 50.0 µM 80% | [5]; [8] 83% | [5]; at 50.0 µM 83.6% | [6]; [8] 87% | [6]; at 50.0 µM 87.2%
inactive: [1]; [7] 5% | [2]; [7] -1% | [2]; at 50.0 µM 67.9% | [3]; [7] 1% | [4]; [7] 5% | [5]; [7] 3% | [6]; [7] 3%

Cc1cc(SCC(=O)c2ccc(Cl)cc2)cc(C)[o+]1
active: [1]; [8] 90% | [1]; at 50.0 µM 95.8% | [2]; [8] 90% | [2]; at 50.0 µM 95.5% | [3]; [8] 93% | [3]; at 50.0 µM 96.4% | [4]; [8] 73% | [4]; at 50.0 µM 88.7% | [5]; [8] 87% | [5]; at 50.0 µM 96.3% | [6]; [8] 78% | [6]; at 50.0 µM 92.3%
inactive: [1]; [7] -3% | [2]; [7] -1% | [3]; [7] -2% | [4]; [7] -13% | [5]; [7] -2% | [6]; [7] -9%

O=C(Nc1ccccc1)ON=C1CCCCC1
active: [1]; [8] 75% | [1]; at 50.0 µM 80% | [3]; at 50.0 µM 94.2% | [5]; at 50.0 µM 77.2% | [6]; at 50.0 µM 89.6%
inactive: [1]; [7] 3% | [2]; [7] -31% | [2]; [8] 36% | [2]; at 50.0 µM 63.6% | [3]; [7] 3% | [3]; [8] 68% | [4]; [7] 6% | [4]; [8] 27% | [4]; at 50.0 µM 61.8% | [5]; [7] 50% | [5]; [8] 44% | [6]; [7] 5% | [6]; [8] 62%
